From PubChem BioAssay
Several values for one entry are separate records, joined by “and”; a condition that tells them apart may be missing. Identical values can stand only once. Activity calls are given as the source filed them. Unless noted, no rule for the calls is given here.

How the values were obtained:
[1] = tested on: Wnt5a (protein binding on small-molecule microarray); test: small molecules binding Wnt5a protein – biophysical, small-molecule microarray, 635/667 nm fluorescence, primary screen (AID 1142); conditions: 635 nm fluorescence, higher = more signal;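 also: fluorescence read at 667 nm with signal to noise per printed feature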
[2] = ATP-based viability of Huh7 replicon cells – cell-based, CellTiter-Glo luminescence, basal, 48 h, cytotoxicity control for HCV replication inhibitor project, primary screen (AID 1143); conditions: Huh7 HCV replicon, CellTiter-Glo luminescence, 48 h, higher = more signal, called active from +8 up or from −8 down unless noted;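 also: Huh7 hepatoma cells carrying a hepatitis C replication reporter with no stimulus; test concentration not given here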
[3] = Pseudomonas biofilm growth suppression – PAO1 strain, BacTiter-Glo luminescence, LB-PBS, primary screen (AID 1144); conditions: P. aeruginosa PAO1 biofilm, 12 h, higher = more signal
[4] = basal CRE-LacZ reporter activity in PC12 – cell-based, unstimulated, primary screen (AID 1145); conditions: no forskolin, luminescence, 4.5 h; higher = more signal, called active from +8 up or from −8 down unless noted
[5] = forskolin-driven CRE-LacZ activity in PC12 – cell-based, CRE-LacZ reporter, forskolin-stimulated, primary screen (AID 1146); conditions: luminescence, 4.5 h; higher = more signal, called active from +8 up or from −8 down unless noted;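 also: PC12 cells with 6xCRE LacZ reporter stimulated by forskolin 10 µM; beta-galactosidase reporter signal reflecting CREB driven transcription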
[6] = target: Streptavidin (Streptomyces avidinii) (UniProt P22629); test: compounds binding control protein streptavidin – biophysical, small-molecule microarray, 635/667 nm fluorescence, artefact control for SMM compound annotation, primary screen (AID 1147); conditions: higher = more signal;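 also: signal reflects streptavidin binding to arrayed compounds as a control protein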
[7] = probe aInhba binding on compound microarray – biochemical, small-molecule microarray, 635/667 nm fluorescence, primary screen (AID 1148); conditions: higher = more signal; small-molecule microarray, probe aInhba, fluorescence unless noted;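 also: score merges 667nm spot fluorescence with signal-to-noise for antibody binding to printed compounds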
Torsin-1A (Homo sapiens) [8] = target: Torsin-1A (Homo sapiens) (UniProt O14656); test: TOR1A wild-type binding on microarray – cell lysate, small-molecule microarray, lysate, 635/667 nm, primary screen (AID 1149); conditions: COS7 hTOR1A-WT lysate, 635 nm fluorescence, higher = more signal
Torsin-1A (Homo sapiens) [9] = target: Torsin-1A (Homo sapiens) (UniProt O14656); test: torsin A mutant lysate binding on microarrays – cell lysate, small-molecule microarray, COS7 lysate, 635/667 nm fluorescence, primary screen (AID 1150); conditions: COS7 hTOR1A mutant lysate, 635 nm fluorescence, higher = more signal;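 also: score pools 667 nm emission and signal to noise measuring lysate protein binding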
[10] = tested on: Sonic hedgehog protein (Shh); test: Sonic hedgehog microarray binding compounds – biochemical, small-molecule microarray, 635/667 nm fluorescence, primary screen (AID 1151); conditions: 635 nm fluorescence, higher = more signal;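 also: Shh protein binding to compounds spotted on small-molecule microarray slides; score combines spot fluorescence intensity with signal-to-noise across triplicate slides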
[11] = optical density shifts of acrAB sulA E. coli – strain DRC41, OD650, 48 h, E. coli filamentation inducer project, primary screen (AID 1152); conditions: higher = more signal, called active from +8 up or from −8 down unless noted;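 also: E. coli MC1000 strain DRC41 lacking acrAB efflux pump and sulA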
[12] = probe aLefty1 binding on compound microarray – biochemical, small-molecule microarray, 635/667 nm fluorescence, primary screen (AID 1153); conditions: higher = more signal; small-molecule microarray, probe aLefty1, fluorescence unless noted;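 also: score merges spot fluorescence with signal-to-noise ratio from the scanned slide images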
[13] = plasmodial surface anion channel blockers, osmotic lysis – cell-based, P. falciparum Indochina, OD700, 1 h, primary screen (AID 1154); conditions: P. falciparum Indochina infected RBC osmotic lysis; higher = more signal, called active from +8 up or from −8 down unless noted
[14] = plasmodial surface anion channel blockers, osmotic lysis – cell-based, P. falciparum Indochina, OD700, 2 h, primary screen (AID 1155);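 also: lysis reports solute entry through the parasite surface anion channel PSAC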; conditions: P. falciparum Indochina infected erythrocytes; higher = more signal, called active from +8 up or from −8 down unless noted
[15] = changes in parasitized red cell lysis, either direction – P. falciparum Indochina, OD700, 3 h, PSAC antagonist project, primary screen (AID 1156); conditions: P. falciparum-infected erythrocytes, osmotic lysis; higher = more signal, called active from +8 up or from −8 down unless noted
[16] = plasmodial surface anion channel blockers, osmotic lysis – cell-based, P. falciparum Indochina, OD700, 18 h, primary screen (AID 1157); conditions: P. falciparum Indochina infected erythrocytes, osmotic lysis OD700, 18 h; higher = more signal, called active from +8 up or from −8 down unless noted
[17] = S6 kinase pathway phospho-S6 level changes – cell-based, A549, cytoblot, luminescence, serum-stimulated, primary screen (AID 1158); conditions: 5 h, higher = more signal;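 also: serum-stimulated A549 lung adenocarcinoma cells; signal is phosphorylated S6 detected by cytoblot immunostaining with HRP secondary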
[18] = target: NADPH oxidase 2 (Homo sapiens) (UniProt P04839); test: compounds shifting NOX2 Amplex Red fluorescence – cell-based, HEK293-NOX2, PMA-stimulated, NOX inhibitor project, primary screen (AID 1159); conditions: 45 min; higher = more signal, called active from +8 up or from −8 down unless noted; also: test concentration not given here
[19] = target: NADPH oxidase 4 (Homo sapiens) (UniProt Q9NPH5); test: compounds shifting NOX4 Amplex Red fluorescence – cell-based, HEK293-NOX4, tetracycline-induced, NOX inhibitor project, primary screen (AID 1160); conditions: HEK293-NOX4, Amplex Red H2O2 fluorescence, 45 min; higher = more signal, called active from +8 up or from −8 down unless noted
[20] = target: NADPH oxidase 5 (Homo sapiens) (UniProt Q96PH1); test: compounds shifting NOX5 Amplex Red fluorescence – cell-based, HEK293-NOX5, NOX inhibitor project, primary screen (AID 1161); conditions: HEK293-NOX5, ionomycin, 45 min, higher = more signal
Chain of NADPH oxidase 5 (Homo sapiens) (Q96PH1 whole entry, looked up): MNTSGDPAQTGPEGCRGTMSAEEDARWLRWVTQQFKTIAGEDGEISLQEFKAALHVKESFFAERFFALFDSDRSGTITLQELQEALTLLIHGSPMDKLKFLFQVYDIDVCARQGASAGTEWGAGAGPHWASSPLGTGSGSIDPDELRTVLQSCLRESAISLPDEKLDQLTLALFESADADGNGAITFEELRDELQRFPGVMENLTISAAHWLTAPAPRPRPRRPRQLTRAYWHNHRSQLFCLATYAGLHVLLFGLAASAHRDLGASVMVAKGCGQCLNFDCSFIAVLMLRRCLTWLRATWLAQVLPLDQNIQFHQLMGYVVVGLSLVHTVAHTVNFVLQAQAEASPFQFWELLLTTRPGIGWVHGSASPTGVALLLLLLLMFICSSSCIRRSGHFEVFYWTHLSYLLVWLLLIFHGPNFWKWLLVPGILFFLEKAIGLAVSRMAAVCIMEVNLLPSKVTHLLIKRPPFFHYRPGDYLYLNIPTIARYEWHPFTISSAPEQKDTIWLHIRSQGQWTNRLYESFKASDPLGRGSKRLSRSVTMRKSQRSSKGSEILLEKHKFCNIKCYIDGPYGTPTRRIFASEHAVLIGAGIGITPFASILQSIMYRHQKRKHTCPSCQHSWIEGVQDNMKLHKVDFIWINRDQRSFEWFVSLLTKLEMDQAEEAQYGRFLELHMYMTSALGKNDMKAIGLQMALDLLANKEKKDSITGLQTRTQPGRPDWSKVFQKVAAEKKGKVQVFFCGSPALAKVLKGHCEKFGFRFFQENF

Chain of Torsin-1A (Homo sapiens) (O14656 whole entry, looked up): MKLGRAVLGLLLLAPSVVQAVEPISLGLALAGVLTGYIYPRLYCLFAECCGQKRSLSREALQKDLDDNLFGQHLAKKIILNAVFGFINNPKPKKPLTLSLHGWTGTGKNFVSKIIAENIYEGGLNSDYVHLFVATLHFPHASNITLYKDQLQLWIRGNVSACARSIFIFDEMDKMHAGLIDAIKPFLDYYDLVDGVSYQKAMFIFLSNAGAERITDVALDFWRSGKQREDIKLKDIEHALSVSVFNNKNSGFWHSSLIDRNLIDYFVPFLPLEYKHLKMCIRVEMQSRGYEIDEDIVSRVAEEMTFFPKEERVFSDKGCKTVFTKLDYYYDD
Chain of Streptavidin (Streptomyces avidinii) (P22629 whole entry, looked up): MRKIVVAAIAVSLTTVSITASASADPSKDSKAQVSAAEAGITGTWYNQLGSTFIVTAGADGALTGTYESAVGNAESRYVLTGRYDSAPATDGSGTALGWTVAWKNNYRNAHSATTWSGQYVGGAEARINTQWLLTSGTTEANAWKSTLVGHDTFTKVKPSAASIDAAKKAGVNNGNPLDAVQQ
Chain of NADPH oxidase 4 (Homo sapiens) (Q9NPH5 whole entry, looked up): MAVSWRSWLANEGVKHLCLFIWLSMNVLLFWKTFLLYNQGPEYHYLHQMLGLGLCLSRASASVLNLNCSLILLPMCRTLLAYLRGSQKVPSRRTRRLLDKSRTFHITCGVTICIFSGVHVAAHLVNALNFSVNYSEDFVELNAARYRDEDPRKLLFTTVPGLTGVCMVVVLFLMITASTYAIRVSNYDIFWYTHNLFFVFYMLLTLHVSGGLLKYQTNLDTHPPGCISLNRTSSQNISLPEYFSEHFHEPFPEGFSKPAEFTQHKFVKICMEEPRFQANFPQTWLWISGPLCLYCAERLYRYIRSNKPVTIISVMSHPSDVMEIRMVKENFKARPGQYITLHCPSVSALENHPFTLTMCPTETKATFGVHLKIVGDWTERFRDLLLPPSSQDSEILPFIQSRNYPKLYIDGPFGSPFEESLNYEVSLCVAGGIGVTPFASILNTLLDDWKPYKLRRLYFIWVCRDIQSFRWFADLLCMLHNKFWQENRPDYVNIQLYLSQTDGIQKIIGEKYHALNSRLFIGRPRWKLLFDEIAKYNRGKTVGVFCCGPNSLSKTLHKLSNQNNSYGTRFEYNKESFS
Chain of NADPH oxidase 2 (Homo sapiens) (P04839 whole entry, looked up): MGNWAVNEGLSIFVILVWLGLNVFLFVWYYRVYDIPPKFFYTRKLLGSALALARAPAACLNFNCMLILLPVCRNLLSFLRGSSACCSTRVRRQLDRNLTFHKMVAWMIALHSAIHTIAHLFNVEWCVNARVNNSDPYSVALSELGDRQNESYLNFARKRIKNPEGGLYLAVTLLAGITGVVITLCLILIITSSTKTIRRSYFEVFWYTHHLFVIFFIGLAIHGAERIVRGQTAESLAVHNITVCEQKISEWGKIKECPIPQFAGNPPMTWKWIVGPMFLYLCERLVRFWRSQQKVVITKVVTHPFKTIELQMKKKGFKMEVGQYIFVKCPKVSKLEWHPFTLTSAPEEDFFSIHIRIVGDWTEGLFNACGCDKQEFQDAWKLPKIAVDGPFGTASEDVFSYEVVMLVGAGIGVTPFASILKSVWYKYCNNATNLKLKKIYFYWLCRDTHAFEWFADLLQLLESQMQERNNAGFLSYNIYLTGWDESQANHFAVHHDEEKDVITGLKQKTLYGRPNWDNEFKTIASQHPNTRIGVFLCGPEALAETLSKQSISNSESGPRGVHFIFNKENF

| SMILES | composite z-score [1] | z-score [2] | z-score [3] | z-score [4] | z-score [5] | composite z-score [6] | composite z-score [7] | composite z-score (Torsin-1A (Homo sapiens) [8]) | composite z-score (Torsin-1A (Homo sapiens) [9]) | composite z-score [10] | z-score [11] | composite z-score [12] | z-score [13] | z-score [14] | z-score [15] | z-score [16] | z-score [17] | z-score [18] | z-score [19] | z-score [20] |
| --- | --- | --- | --- | --- | --- | --- | --- | --- | --- | --- | --- | --- | --- | --- | --- | --- | --- | --- | --- | --- |
| COc1cc2c(cc1O)C(C)N(C)CC2 (stereo not given) | -0.0967 | 0.639 (inactive) | 0.67 (inactive) | 0.0655 (inactive) | -0.497 (inactive) | 0.0031 | -0.0468 | -0.638 | -0.744 | -0.12 | 1.01 (inactive) | 0.026 | 0.726 (inactive) | 0.0698 (inactive) | -0.306 (inactive) | 0.107 (inactive) | -0.0939 | -2.93 (inactive) | -1.92 (inactive) | -2.86 |
| c1ccc(-c2cc3c(nc2-c2ccccc2)CCNC3)cc1 | -0.2 | -0.207 (inactive) | 0.346 (inactive) | 0.291 (inactive) | -0.815 (inactive) | 0.0291 | 0.0228 | 0.175 | -0.256 | -0.193 | -0.539 (inactive) | -0.101 | 1.39 (inactive) | 0.179 (inactive) | 0.484 (inactive) | 0.248 (inactive) | -0.597 | 1.18 (inactive) | 0.286 (inactive) | -0.433 |
| C[C@H]1O[C@H]2C3=C(C(=O)[C@@H]4O[C@@H]4[C@@H]3O)[C@@H]1[C@@H]1[C@@H](C)OC=C3[C@@H](O)[C@H]4O[C@H]4C(=O)[C@]312 | -0.176 | -3.24 (inactive) | -1.61 (inactive) | 1.65 (inactive) | 1.76 (inactive) | -0.418 | -0.208 | 0.251 | -0.306 | 0.534 | -0.209 (inactive) | -0.321 | -0.49 (inactive) | -0.569 (inactive) | 0.276 (inactive) | -0.987 (inactive) | 1.5 | -0.203 (inactive) | -0.0614 (inactive) | 0.441 |
| COC(=O)[C@H]1[C@@H](O)[C@@]2(O)c3c(OC)cc(OC)cc3O[C@@]2(c2ccc(OC)cc2)[C@@H]1c1ccccc1 | 0.226 | -4.75 (inactive) | -0.638 (inactive) | 1.82 (inactive) | 1.43 (inactive) | 0.442 | 0.0054 | 0.0165 | 0.295 | 0.683 | 0.662 (inactive) | -0.19 | 0.253 (inactive) | 0.0987 (inactive) | -0.15 (inactive) | -0.219 (inactive) | -1.37 | 0.0111 (inactive) | -0.0152 (inactive) | 0.219 |
| COC(=O)[C@H]1[C@H](c2ccccc2)C(=O)[C@]2(O)c3ccccc3O[C@@]12c1ccccc1 | 0.129 | -0.962 (inactive) | -1.45 (inactive) | -0.161 (inactive) | -0.474 (inactive) | 0.287 | -0.101 | 0.202 | 0.163 | 0.615 | -0.474 (inactive) | -0.0523 | -0.446 (inactive) | -0.657 (inactive) | 0.126 (inactive) | -0.564 (inactive) | 1.55 | -0.181 (inactive) | -1.55 (inactive) | -0.324 |
| CCOC(=O)[C@H]1CC=C2C(=O)Oc3ccc(Br)cc3[C@@H]21 | -0.707 | -0.87 (inactive) | -0.301 (inactive) | 0.0331 (inactive) | 34.1 (active) | 0.307 | -0.128 | 0.0083 | 0.127 | -0.968 | -0.704 (inactive) | 0.035 | 1.79 (inactive) | 1.03 (inactive) | -0.0107 (inactive) | 0.756 (inactive) | -0.747 | -0.0356 (inactive) | -1.75 (inactive) | -0.445 |
| CC1N(P(=O)(c2ccccc2)c2ccccc2)CC(O)(c2ccccc2)CC12CC2 (stereo not given) | -0.025 and -0.0606 | -0.601 (inactive) and -2.65 (inactive) | 0.693 (inactive) and 0.00162 (inactive) | 0.0075 (inactive) and -0.179 (inactive) | 0.84 (inactive) and 0.498 (inactive) | -0.586 and 0.107 | -0.0589 and 0.475 | -1.12 and -0.311 | 0.699 and 0.319 | -0.649 and -1.4 | -1.36 (inactive) and -1.82 (inactive) | -0.103 and 0.607 | 0.232 (inactive) and 0.667 (inactive) | -0.0745 (inactive) | 0.716 (inactive) and 0.248 (inactive) | 0.593 (inactive) and 0.642 (inactive) | -0.259 and -0.209 | -0.427 (inactive) and -1.04 (inactive) | -1.52 (inactive) and -0.626 (inactive) | -3.13 and -2.02 |
| COC(=O)C1(C)C=C2C(=C(C)C(=O)C2C)CN1 (stereo not given) | -0.163 | 0.0631 (inactive) | -0.596 (inactive) | -0.182 (inactive) | 3.71 (inactive) | -0.164 | 0.0442 | 0.219 | -0.186 | -0.473 | -1.84 (inactive) | 0.257 | 0.539 (inactive) | 0.405 (inactive) | 1.16 (inactive) | 0.643 (inactive) | -0.232 | -0.172 (inactive) | -2.31 (inactive) | -3.35 |
